Test results as given in PubChem BioAssay (NCATS).
Values joined by “and” are separate entries in the source; they are usually repeats but may differ in a detail not shown here. Identical values can stand only once. Inconclusive results are not listed. Some structures have more than one record in an assay (separate samples or runs), and their calls can disagree. Active and inactive are the calls of the source. The call rests on the fitted dose curve; in most records, active means well fitted inhibition curve with a large enough effect; inconclusive means small, poorly fitted or top-dose-only effect; inactive means flat fitted curve, though single readings scatter.

Legend:
[1] = tested on: HEK293; experiment: Cytotoxic Profiling of Annotated Libraries Using Quantitative High-Throughput Screening (AID 1296008); details: Five cell lines viability, CellTiter-Glo ATP luminescence, 48-72 h; max response: stronger effect = lower value; on max response: on the % scale 0 is the no-effect control and ±100 the full control effect
Outline: (§1)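 Compounds were pin-transferred onto cells and incubated 48 or 72 hr at 37 degree Celsius, 95% humidity. CellTiter-Glo was added, plates sat 10 min at room temperature, then ATP-coupled luminescence was imaged as the viability read-out.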

[2] = tested on: NIH3T3; experiment: as above; details: Five cell lines viability, CellTiter-Glo ATP luminescence, 48-72 h; max response: stronger effect = lower value
Outline: as §1

[3] = tested on: MCC-13; experiment: qHTS assay to identify novel small-molecules to repurpose for Merkel cell carcinoma treatment (AID 1296009); details: MCC and control cell lines, CellTiter-Glo viability, 72 h; series mostly up to 46 µM
Outline: (§2)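 Luminescence from CellTiter-Glo, read 10 min after addition at room temperature, reported viability following a 72 hr, 37 degree celsius treatment with NPC or MIPE compounds in titration; values normalized to plate controls.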

[4] = tested on: MKL-1; experiment: as above; details: MCC and control cell lines, CellTiter-Glo viability, 72 h; series mostly up to 46 µM
Outline: as §2

[5] = tested on: PC49; experiment: qHTS profiling for inhibitors of Plasmodium falciparum proliferation (AID 504749); details: P. falciparum in erythrocytes, SYBR Green DNA, 72 h; series mostly up to 28.7 µM
Outline: (§3)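 Fluorescence of SYBR Green-bound parasite DNA, read at 485/535 nm, served as the growth measure. Infected erythrocytes were cultured with compound 72 h; artemisinin (0.29 uM) and DMSO wells defined the normalization range.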

[6] = tested on: SC27B; experiment: as above; details: P. falciparum in erythrocytes, SYBR Green DNA, 72 h; series mostly up to 28.7 µM
Outline: as §3

[7] = tested on: TAB109; experiment: as above; details: P. falciparum in erythrocytes, SYBR Green DNA, 72 h; series mostly up to 28.7 µM
Outline: as §3

[8] = tested on: TAB113; experiment: as above; details: P. falciparum in erythrocytes, SYBR Green DNA, 72 h; series mostly up to 28.7 µM
Outline: as §3

[9] = tested on: TAB165; experiment: as above; details: P. falciparum in erythrocytes, SYBR Green DNA, 72 h; series mostly up to 28.7 µM
Outline: as §3

[10] = tested on: W2; experiment: as above; details: P. falciparum in erythrocytes, SYBR Green DNA, 72 h; series mostly up to 28.7 µM
Outline: as §3

[11] = tested on: HACAT; experiment: qHTS assay to identify novel small-molecules to repurpose for Merkel cell carcinoma treatment (AID 1296009); details: MCC and control cell lines, CellTiter-Glo viability, 72 h
Outline: as §2

[12] = tested on: HEK293T; experiment: as above; details: MCC and control cell lines, CellTiter-Glo viability, 72 h; at 44.8 µM (top of the series) unless noted
Outline: as §2

[13] = tested on: MKL-2; experiment: as above; details: MCC and control cell lines, CellTiter-Glo viability, 72 h; series mostly up to 46 µM
Outline: as §2

[14] = tested on: UISO; experiment: as above; details: MCC and control cell lines, CellTiter-Glo viability, 72 h; series mostly up to 46 µM
Outline: as §2

[15] = tested on: WaGa; experiment: as above; details: MCC and control cell lines, CellTiter-Glo viability, 72 h; series mostly up to 46 µM
Outline: as §2

[16] = tested on: HaCat; experiment: Cytotoxic Profiling of Annotated Libraries Using Quantitative High-Throughput Screening (AID 1296008); details: Five cell lines viability, CellTiter-Glo ATP luminescence, 48-72 h; max response: stronger effect = lower value; on max response: on the % scale 0 is the no-effect control and ±100 the full control effect
Outline: as §1

[17] = tested on: KB-3-1; experiment: as above; details: Five cell lines viability, CellTiter-Glo ATP luminescence, 48-72 h; max response: stronger effect = lower value
Outline: as §1

[18] = tested on: MCC-26; experiment: qHTS assay to identify novel small-molecules to repurpose for Merkel cell carcinoma treatment (AID 1296009); details: MCC and control cell lines, CellTiter-Glo viability, 72 h; series mostly up to 46 µM
Outline: as §2

[19] = tested on: NIH3T3; experiment: as above; details: MCC and control cell lines, CellTiter-Glo viability, 72 h; at 44.8 µM (top of the series) unless noted
Outline: as §2

[20] = tested on: CRL-7250; experiment: Cytotoxic Profiling of Annotated Libraries Using Quantitative High-Throughput Screening (AID 1296008); details: Five cell lines viability, CellTiter-Glo ATP luminescence, 48-72 h; max response: stronger effect = lower value; on max response: on the % scale 0 is the no-effect control and ±100 the full control effect
Outline: as §1

[21] = at 44.8 µM (top of the series) unless noted
Further: nearly all actives have a fitted effect of over 60% in size.
Potency means the concentration at half of the fitted maximal effect.

CC(=O)[C@H]1CC[C@H]2[C@@H]3CCC4=CC(=O)CC[C@]4(C)[C@H]3CC[C@]12C
active: Potency [1] 16.6 µM
inactive: max response [2] -0.969% | Potency [3] | Potency [4]

NC(=O)c1cccnc1
inactive: Potency [5] | Potency [6] | Potency [7] | Potency [8] | Potency [9] | Potency [10] | outcome [11, 21] | outcome [12] | Potency [3] | Potency [4] | Potency [13] | Potency [14] | Potency [15]

CN1CCCC(n2nc(Cc3ccc(Cl)cc3)c3ccccc3c2=O)CC1 (centres undefined)
inactive and 11.8 µM (active): Potency [18]
inactive: Potency [5] | max response [16] 3.73% | outcome [16] | max response [17] -6.94% and -2.19% | max response [2] 5% | outcome [11, 21] | Potency [3]
active: Potency [10] 6.01 µM | Potency [4] 1.48 µM | Potency [13] 15 µM and 418 nM | Potency [14] 13.2 µM | Potency [15] 0.296 µM

CC(=O)Oc1ccccc1C(=O)Nc1ncc([N+](=O)[O-])s1
inactive: Potency [5] | Potency [6] | Potency [7] | Potency [8] | Potency [9] | max response [1] -13.9% | outcome [16] | max response [17] -5.17% and -18.8% | outcome [2] | outcome ([11]; at 44.8 µM (top of the series)) | outcome ([11]; at 92 µM (top of the series)) | Potency [3] | Potency [4] | outcome [19] inactive [at 92 µM]
inactive and 16.8 µM (active): Potency [15]

Oc1c(Cl)cc(Cl)c2cccnc12
active: Potency [9] 10 µM | Potency [2] 23.7 µM | Potency [4] 5.31 µM | Potency [13] 3.76 µM | Potency [14] 13.3 µM | Potency [15] 11.9 µM
inactive: Potency [5] | max response [17] -16.3% | Potency [3] | Potency [18]

C[C@@H](NCCCc1cccc(C(F)(F)F)c1)c1cccc2ccccc12
inactive: outcome [20] | max response [16] -15.9% | max response [17] 5.7% | outcome [2] | Potency [3] | Potency [4] | Potency [13] | outcome [19] | Potency [14]
inactive and 29.9 µM (active): Potency [18]
active: Potency [6] 6.31 µM | Potency [7] 4.47 µM | Potency [8] 3.55 µM | Potency [9] 3.98 µM | Potency [10] 1.69 µM | Potency [2] 18.8 µM

CN(CCOc1ccc(CC2SC(=O)NC2=O)cc1)c1ccccn1 (centres undefined)
inactive: Potency [5] | Potency [6] | Potency [7] | Potency [8] | Potency [9] | Potency [10] | max response [20] 0.739% | outcome [16] | max response [17] -1.01% and -2.41% | max response [2] 0.939% | outcome [11, 21] | outcome [12] | Potency [3] | Potency [18] | Potency [4] | Potency [13] | Potency [14] | Potency [15]

CCCCCCNC(=O)n1cc(F)c(=O)[nH]c1=O
active: Potency [9] 10 µM | Potency [10] 4.78 µM | Potency [1] 7.5 µM and 13.2 µM | Potency [2] 1.5 µM and 3.72 µM
inactive: max response [16] -37.7% | max response [17] -8.63% and -17% | Potency [3] | Potency [18] | Potency [4] | Potency [13]

NC(N)=NC(N)=NCCc1ccccc1
inactive: Potency [5] | Potency [6] | Potency [7] | Potency [8] | Potency [9] | Potency [10]

CC(C)(C#N)c1cc(Cn2cncn2)cc(C(C)(C)C#N)c1
inactive: Potency [5] | Potency [6] | Potency [7] | Potency [8] | Potency [9] | Potency [10] | Potency [3] | Potency [18] | Potency [4] | Potency [13] | Potency [14] | Potency [15]

C1CCC(C(CC2CCCCN2)C2CCCCC2)CC1 (centres undefined)
active: Potency [5] 2.82 µM | Potency [6] 7.94 µM | Potency [7] 5.62 µM | Potency [8] 6.31 µM | Potency [9] 10 µM | Potency [10] 1.69 µM | Potency [1] 26.4 µM | Potency [4] 6.68 µM | Potency [13] 2.37 µM and 18.7 µM | Potency [15] 21.1 µM
16.8 µM (active) and inactive: Potency [14]
inactive: Potency [3]

CCc1c2c(nc3ccc(OC(=O)N4CCC(N5CCCCC5)CC4)cc13)-c1cc3c(c(=O)n1C2)COC(=O)[C@]3(O)CC
inactive: Potency [5] | Potency [6] | Potency [7] | Potency [8] | Potency [9] | max response [17] 43.3%
active: Potency [1] 7.5 µM and 1.05 µM | Potency [16] 23.7 µM and 4.18 µM | Potency [2] 14.8 µM | Potency [18] 16.8 µM | Potency [4] 1.88 µM and 1.87 µM | Potency [13] 944 nM and 296 nM | Potency [14] 0.833 µM | Potency [15] 422 nM and 662 nM

Nc1nc(=S)c2[nH]cnc2[nH]1
active: Potency [20] 18.8 µM | Potency [16] 1.5 µM and 4.69 µM | Potency [17] 5.17 µM and 3.66 µM and 1.32 µM | Potency [2] 841 nM and 3.32 µM | Potency [3] 4.22 µM | Potency [18] 20.9 µM | Potency [4] 2.37 µM and 23.5 µM | Potency [13] 7.5 µM | Potency [14] 1.33 µM | Potency [15] 3.35 µM and 10.5 µM

CNC1CCCN(c2c(F)cc3c(=O)c(C(=O)O)cn(C4CC4)c3c2OC)C1 (centres undefined)
inactive: Potency [5] | Potency [6] | Potency [7] | Potency [8] | Potency [9] | max response [20] -2.7% | max response [16] 0.986% and -11% | outcome [17] | max response [2] -6.02% | outcome [2] | Potency [3] | Potency [18] | Potency [4] | Potency [13] | outcome [19] | Potency [14] | Potency [15]

CC[C@H](C)C(=O)O[C@H]1C[C@@H](C)C=C2C=C[C@H](C)[C@H](CC[C@@H]3C[C@@H](O)CC(=O)O3)[C@H]21
23.7 µM (active) and inactive: Potency [4]
inactive: Potency [5] | Potency [6] | Potency [7] | Potency [8] | Potency [9] | max response [2] -16.3% | Potency [18] | Potency [15]
active: Potency [20] 2.66 µM and 13.2 µM and 3.17 µM | Potency [16] 11.8 µM | Potency [3] 21.1 µM | Potency [14] 9.44 µM and 20.9 µM

Nc1nc(N)nc(-c2cc(Cl)ccc2Cl)n1
inactive: Potency [5] | Potency [6] | Potency [7] | Potency [8] | Potency [9] | Potency [10] | max response [20] -4.29% and -4.54% | max response [16] -21.1% and 4.26% | max response [17] -7.71% | max response [2] -1.04% and -13.6% | Potency [3] | Potency [4] | Potency [13] | Potency [14] | Potency [15]

CCCCc1oc2ccc(NS(C)(=O)=O)cc2c1C(=O)c1ccc(OCCCN(CCCC)CCCC)cc1
active: Potency [1] 11.6 µM | Potency [16] 23.7 µM | Potency [17] 23.1 µM | Potency [2] 9.44 µM | Potency [13] 13.2 µM and 4.73 µM
inactive: Potency [3] | Potency [18]

COc1cc(NCc2ccc3nc(N)nc(N)c3c2C)cc(OC)c1OC
active: Potency [5] 0.501 µM | Potency [6] 2.24 µM | Potency [7] 1 µM | Potency [8] 2.51 µM | Potency [9] 1.12 µM | Potency [10] 0.301 µM | Potency [1] 4.18 µM and 53.1 nM | Potency [16] 1.06 µM | Potency [17] 3.32 µM and 326 nM | Potency [2] 3.72 µM and 66.8 nM | Potency [4] 29.6 µM | Potency [13] 18.7 µM | Potency [15] 2.96 µM and 94.4 nM
inactive: Potency [3] | Potency [18]

Nc1[nH]c(=O)ncc1F
inactive: Potency [5] | Potency [6] | Potency [7] | Potency [8] | Potency [9] | Potency [10]

OCc1ccc(-c2nn(Cc3ccccc3)c3ccccc23)o1
inactive: outcome [17] | Potency [3] | Potency [18]
active: Potency [13] 18.7 µM | Potency [14] 11.8 µM

Cc1ccc(S(=O)(=O)N[C@@H](Cc2ccccc2)C(=O)CCl)cc1
inactive: max response [20] -1.25% | outcome [16] | max response [17] 6.1% | outcome [2] | outcome [11, 21] | Potency [3] | outcome [19]

NC(=O)c1cccc(N)c1
inactive: max response [20] -10% | max response [16] -6.72% | outcome [17] | outcome [2] | Potency [3] | Potency [18] | Potency [4] | Potency [13] | outcome [19] | Potency [14] | Potency [15]
